Measurements reported in the supplement of paper PMC11732987, “Enantioselective OTUD7B fragment discovery through chemoproteomics screening and high-throughput optimisation” (Communications Chemistry, 2025).

Experiments:
Test in all cases: log2 ratio of Biotin-Ahx-Ub-VS probe labelling (fragment/DMSO); higher = less target engagement (more negative = stronger competition), active = hit call of the paper (q ≤ 0.05, log2 ratio ≤ -1)
Conditions in all cases: compound concentration: 200 uM; treatment time: 3 h
USP42 = target: T1, USP42 (UniProt Q9H9J4)
T1 sequence (whole entry): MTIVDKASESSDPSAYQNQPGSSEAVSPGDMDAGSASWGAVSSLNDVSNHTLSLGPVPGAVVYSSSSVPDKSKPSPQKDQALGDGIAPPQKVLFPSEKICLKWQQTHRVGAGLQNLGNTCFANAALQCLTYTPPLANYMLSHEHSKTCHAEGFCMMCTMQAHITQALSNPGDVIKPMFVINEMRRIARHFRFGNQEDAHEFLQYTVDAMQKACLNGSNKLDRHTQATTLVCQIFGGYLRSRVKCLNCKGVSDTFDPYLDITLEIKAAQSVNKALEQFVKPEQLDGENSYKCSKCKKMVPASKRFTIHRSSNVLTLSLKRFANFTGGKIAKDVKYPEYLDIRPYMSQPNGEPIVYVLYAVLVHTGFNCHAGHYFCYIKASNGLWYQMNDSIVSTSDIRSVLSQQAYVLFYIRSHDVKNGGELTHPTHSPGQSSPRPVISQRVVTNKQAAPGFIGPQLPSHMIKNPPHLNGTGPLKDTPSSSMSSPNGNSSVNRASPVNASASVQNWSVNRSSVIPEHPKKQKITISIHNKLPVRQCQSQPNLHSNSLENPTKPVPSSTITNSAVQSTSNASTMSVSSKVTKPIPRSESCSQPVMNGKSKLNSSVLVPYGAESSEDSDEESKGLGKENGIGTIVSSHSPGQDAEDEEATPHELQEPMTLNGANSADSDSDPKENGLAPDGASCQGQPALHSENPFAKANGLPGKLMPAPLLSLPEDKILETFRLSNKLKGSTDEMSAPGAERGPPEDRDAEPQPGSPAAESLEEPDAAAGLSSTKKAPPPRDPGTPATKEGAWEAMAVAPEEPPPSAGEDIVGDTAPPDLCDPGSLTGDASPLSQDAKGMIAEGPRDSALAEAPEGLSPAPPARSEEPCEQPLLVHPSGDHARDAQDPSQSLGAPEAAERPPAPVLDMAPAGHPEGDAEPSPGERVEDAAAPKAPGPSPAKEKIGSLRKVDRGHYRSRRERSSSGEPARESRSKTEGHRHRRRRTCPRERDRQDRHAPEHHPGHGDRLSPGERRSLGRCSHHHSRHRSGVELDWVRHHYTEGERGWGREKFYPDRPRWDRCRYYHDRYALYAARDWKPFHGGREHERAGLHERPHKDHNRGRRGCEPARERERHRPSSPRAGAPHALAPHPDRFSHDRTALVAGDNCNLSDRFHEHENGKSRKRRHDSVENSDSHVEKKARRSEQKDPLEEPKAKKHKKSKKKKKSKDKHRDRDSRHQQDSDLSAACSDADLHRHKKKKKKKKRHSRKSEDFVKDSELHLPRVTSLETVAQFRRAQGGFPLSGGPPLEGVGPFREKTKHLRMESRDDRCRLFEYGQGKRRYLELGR
Summary of the method: (§1)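 Triplicate samples of HEK293T lysate, 495 µg each, received fragment at 200 µM or vehicle for 3 h, followed by Biotin-Ahx-Ub-VS (0.5 µM final) for 1 h. After NeutrAvidin enrichment of labelled DUBs and LysC/trypsin digestion, peptides were run by diaPASEF LC-MS/MS. The values are average log2 fragment/vehicle ratios from global-median-normalised Spectronaut label-free quantities, tested by unpaired t-test on proteins having ≥2 unique peptides.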

USP46 = USP46 (UniProt P62068)
USP46, sequence (P62068 whole entry): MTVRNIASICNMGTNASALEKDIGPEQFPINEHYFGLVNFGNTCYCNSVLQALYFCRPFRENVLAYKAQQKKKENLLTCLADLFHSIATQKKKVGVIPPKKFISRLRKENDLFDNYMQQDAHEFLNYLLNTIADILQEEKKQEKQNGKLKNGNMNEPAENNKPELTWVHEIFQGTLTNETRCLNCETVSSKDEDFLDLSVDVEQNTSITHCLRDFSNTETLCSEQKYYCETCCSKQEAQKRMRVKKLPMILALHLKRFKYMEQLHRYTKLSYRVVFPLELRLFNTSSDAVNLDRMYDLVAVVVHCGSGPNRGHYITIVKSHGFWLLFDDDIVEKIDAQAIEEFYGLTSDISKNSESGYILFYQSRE
Summary of the method: as §1

USP47 = target: T2, USP47 (UniProt Q96K76)
T2 sequence (whole entry): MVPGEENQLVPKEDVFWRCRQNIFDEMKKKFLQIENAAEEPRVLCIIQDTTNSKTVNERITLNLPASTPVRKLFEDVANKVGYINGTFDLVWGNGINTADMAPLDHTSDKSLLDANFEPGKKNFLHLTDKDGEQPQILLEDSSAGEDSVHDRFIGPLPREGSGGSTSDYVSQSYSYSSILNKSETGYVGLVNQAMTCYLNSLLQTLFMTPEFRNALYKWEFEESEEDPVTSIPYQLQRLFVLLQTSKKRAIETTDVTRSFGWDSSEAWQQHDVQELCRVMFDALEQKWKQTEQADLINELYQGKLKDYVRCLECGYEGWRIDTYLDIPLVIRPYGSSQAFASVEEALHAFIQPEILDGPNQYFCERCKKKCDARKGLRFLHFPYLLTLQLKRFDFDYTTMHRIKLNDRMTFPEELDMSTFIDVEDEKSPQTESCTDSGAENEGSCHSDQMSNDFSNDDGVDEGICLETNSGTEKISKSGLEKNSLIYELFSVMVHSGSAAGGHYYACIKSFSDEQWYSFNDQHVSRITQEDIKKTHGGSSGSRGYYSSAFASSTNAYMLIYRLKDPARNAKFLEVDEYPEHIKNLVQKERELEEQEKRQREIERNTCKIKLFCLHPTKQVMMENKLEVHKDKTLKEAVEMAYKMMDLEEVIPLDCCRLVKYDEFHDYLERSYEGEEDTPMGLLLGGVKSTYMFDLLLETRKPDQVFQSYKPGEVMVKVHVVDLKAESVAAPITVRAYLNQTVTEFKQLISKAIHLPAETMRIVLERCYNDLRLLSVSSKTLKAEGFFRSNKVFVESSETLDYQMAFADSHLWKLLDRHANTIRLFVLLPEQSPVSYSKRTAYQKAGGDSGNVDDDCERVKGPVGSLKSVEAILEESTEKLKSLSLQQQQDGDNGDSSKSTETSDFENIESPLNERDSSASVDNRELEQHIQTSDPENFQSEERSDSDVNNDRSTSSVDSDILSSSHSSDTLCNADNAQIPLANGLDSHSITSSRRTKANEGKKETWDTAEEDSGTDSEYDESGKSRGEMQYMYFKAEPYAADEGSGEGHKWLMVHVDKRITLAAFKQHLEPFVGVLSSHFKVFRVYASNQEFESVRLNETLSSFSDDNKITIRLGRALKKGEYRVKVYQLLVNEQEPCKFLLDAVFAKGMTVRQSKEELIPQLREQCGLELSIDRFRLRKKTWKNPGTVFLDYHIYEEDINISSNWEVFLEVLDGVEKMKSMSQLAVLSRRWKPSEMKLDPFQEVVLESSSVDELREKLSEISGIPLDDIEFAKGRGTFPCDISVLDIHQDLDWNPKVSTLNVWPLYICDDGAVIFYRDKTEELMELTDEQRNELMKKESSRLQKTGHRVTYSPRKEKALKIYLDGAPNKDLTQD
Summary of the method: as §1

USP48 = target: T3, USP48 (UniProt Q86UV5)
T3 sequence (whole entry): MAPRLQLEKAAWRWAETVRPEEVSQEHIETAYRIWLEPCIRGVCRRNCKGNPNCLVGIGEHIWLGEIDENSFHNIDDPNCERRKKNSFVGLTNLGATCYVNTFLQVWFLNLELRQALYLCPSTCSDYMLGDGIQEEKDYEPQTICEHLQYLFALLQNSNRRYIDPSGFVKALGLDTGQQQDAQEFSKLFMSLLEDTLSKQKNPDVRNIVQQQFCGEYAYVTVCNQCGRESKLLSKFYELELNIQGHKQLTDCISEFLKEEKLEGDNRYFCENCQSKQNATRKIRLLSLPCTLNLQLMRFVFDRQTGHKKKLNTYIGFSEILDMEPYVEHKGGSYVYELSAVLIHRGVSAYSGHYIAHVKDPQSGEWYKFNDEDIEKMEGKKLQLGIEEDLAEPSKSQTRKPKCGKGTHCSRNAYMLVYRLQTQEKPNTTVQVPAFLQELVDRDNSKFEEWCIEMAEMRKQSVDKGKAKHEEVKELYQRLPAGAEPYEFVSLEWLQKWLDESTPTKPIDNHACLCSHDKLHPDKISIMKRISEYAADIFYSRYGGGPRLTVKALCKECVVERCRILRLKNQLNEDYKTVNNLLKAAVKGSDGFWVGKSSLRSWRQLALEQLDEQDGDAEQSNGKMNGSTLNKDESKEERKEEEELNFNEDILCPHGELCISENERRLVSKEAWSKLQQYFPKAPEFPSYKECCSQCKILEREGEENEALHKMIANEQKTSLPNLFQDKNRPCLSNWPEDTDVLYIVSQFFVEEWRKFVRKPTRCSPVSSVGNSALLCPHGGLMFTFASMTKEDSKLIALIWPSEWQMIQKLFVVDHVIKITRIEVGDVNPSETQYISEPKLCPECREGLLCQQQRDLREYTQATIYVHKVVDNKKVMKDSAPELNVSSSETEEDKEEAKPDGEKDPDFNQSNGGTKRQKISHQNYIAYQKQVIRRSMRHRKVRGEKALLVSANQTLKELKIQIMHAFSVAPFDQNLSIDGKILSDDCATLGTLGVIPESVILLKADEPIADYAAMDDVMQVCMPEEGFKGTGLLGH
Summary of the method: as §1

USP5 = target: T4, USP5 (UniProt P45974)
T4 sequence (whole entry): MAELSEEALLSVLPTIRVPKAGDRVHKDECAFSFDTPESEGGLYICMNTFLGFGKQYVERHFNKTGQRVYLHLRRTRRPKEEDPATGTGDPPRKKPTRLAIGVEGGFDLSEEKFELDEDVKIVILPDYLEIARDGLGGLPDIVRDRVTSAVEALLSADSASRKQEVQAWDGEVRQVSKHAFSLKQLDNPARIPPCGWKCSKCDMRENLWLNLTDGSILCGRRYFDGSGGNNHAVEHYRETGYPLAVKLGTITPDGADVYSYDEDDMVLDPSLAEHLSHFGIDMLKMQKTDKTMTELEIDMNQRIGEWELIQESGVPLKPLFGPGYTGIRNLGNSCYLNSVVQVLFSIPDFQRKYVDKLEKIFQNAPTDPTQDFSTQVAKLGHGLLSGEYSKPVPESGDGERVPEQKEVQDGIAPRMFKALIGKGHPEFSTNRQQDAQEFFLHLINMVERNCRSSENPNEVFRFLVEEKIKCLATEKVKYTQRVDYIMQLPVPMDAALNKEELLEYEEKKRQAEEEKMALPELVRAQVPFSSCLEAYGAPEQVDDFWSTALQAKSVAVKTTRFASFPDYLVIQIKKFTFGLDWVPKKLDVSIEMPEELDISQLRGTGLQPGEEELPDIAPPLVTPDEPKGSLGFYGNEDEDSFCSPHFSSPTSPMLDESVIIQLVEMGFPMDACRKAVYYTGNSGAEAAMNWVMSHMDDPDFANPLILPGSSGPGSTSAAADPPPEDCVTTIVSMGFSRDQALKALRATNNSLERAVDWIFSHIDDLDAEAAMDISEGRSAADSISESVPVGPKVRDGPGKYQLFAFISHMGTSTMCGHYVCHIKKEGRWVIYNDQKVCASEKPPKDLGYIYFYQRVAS
Summary of the method: as §1

USP54 = USP54 (UniProt Q70EL1)
USP54, sequence (Q70EL1 whole entry): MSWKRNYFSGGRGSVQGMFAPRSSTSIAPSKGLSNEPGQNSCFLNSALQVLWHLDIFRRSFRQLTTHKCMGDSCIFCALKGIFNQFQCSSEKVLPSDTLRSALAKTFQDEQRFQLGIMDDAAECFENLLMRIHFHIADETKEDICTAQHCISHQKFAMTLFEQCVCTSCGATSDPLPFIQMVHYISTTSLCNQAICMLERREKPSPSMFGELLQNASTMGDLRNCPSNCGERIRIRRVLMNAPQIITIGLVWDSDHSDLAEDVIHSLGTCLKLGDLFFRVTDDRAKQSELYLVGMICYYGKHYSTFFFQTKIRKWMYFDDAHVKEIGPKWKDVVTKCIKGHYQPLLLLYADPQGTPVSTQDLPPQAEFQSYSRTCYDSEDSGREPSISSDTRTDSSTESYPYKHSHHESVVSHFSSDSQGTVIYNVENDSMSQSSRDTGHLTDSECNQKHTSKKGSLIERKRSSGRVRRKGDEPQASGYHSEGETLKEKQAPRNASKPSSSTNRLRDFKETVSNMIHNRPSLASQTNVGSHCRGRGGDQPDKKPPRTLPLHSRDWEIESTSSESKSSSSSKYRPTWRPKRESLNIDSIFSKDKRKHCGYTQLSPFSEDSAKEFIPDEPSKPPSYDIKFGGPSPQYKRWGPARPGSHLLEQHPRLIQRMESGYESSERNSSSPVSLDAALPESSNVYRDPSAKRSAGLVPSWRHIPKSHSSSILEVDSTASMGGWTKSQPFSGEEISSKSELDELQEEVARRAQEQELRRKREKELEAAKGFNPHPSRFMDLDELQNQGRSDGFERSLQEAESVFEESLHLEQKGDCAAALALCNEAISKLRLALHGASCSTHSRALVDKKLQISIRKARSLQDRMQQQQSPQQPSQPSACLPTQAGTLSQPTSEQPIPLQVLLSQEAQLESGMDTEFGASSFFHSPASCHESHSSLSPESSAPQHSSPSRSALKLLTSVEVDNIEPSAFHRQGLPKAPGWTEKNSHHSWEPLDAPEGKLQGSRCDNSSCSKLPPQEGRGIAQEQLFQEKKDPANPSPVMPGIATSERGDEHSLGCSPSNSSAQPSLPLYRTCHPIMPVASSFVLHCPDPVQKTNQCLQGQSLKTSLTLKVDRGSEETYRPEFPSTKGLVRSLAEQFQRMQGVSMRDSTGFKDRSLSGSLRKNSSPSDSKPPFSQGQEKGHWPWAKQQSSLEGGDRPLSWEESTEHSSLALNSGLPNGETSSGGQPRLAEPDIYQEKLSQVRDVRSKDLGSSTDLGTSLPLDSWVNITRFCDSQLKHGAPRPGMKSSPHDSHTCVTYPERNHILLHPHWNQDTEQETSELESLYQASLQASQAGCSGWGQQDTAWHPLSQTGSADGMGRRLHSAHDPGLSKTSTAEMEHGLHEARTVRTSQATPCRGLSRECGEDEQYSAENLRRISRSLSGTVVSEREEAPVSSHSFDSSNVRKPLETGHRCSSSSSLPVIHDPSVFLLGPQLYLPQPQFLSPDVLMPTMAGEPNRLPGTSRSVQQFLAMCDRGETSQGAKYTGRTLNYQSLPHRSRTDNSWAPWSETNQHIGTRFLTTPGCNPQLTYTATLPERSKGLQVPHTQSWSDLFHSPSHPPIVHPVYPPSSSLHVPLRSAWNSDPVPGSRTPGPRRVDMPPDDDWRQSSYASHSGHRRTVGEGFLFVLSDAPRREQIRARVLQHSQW
Summary of the method: as §1

USP7 = USP7 (UniProt Q93009)
USP7, sequence (Q93009 whole entry, looked up): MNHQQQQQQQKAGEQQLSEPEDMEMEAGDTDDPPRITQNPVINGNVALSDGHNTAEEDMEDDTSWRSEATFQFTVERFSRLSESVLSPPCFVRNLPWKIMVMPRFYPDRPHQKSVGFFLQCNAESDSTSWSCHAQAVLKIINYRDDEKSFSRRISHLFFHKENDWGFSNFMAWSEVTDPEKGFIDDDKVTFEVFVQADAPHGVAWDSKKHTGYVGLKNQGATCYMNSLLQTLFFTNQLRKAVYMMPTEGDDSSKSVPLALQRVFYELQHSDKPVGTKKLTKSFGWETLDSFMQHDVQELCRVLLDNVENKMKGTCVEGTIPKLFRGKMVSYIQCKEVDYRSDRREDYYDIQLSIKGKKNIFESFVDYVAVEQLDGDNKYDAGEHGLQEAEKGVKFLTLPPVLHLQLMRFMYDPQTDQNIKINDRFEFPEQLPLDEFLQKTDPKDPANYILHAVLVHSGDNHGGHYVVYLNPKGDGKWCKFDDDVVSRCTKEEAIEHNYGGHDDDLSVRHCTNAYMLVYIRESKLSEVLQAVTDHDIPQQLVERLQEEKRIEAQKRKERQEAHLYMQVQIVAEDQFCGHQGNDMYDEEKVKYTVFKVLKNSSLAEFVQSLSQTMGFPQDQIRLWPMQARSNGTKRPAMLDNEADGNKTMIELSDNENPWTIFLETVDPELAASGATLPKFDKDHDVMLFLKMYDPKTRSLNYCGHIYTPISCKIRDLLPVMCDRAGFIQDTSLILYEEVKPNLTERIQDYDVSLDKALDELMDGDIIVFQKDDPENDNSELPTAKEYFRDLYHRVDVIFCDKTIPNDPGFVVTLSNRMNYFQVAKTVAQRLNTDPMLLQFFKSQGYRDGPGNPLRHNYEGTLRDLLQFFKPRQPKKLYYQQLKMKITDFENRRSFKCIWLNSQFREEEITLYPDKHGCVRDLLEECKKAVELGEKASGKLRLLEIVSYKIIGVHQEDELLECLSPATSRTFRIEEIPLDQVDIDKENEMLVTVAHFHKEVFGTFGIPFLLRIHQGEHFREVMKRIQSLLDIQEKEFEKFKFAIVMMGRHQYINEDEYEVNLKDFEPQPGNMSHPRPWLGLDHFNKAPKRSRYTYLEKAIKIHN
Summary of the method: as §1

USP8 = target: T5, USP8 (UniProt P40818)
T5 sequence (whole entry): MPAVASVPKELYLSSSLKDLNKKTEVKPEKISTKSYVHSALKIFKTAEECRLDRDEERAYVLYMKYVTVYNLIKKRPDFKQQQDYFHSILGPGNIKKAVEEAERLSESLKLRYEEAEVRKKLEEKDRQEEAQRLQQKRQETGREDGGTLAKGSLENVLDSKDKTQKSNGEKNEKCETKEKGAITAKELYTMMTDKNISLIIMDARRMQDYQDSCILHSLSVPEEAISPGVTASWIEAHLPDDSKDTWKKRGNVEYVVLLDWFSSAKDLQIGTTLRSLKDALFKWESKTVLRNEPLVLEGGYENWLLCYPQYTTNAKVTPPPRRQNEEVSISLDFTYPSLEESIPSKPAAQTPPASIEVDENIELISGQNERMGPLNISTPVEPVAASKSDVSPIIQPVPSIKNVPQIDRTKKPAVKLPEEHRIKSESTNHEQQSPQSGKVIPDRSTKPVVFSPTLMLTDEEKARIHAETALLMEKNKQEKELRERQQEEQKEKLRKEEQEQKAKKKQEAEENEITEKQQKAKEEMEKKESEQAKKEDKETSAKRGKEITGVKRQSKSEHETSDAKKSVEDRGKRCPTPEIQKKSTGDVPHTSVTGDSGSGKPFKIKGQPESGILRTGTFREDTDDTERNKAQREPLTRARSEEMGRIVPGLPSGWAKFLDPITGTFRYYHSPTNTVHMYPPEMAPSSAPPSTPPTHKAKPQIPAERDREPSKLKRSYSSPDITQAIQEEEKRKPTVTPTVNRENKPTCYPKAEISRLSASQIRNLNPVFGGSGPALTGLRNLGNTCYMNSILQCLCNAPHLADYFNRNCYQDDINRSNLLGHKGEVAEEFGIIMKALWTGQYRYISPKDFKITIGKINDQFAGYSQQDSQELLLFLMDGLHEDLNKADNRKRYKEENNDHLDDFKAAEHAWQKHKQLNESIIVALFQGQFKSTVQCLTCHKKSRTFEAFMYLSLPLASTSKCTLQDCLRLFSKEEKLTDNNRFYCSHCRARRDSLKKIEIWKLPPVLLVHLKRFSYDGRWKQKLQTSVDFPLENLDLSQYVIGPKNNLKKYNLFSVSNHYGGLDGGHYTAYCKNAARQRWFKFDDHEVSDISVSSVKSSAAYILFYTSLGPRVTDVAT
Summary of the method: as §1

USP9X = USP9X (UniProt Q93008)
Summary of the method: as §1

UniProt O00487 = target: UniProt O00487
UniProt O00487, sequence (O00487 whole entry): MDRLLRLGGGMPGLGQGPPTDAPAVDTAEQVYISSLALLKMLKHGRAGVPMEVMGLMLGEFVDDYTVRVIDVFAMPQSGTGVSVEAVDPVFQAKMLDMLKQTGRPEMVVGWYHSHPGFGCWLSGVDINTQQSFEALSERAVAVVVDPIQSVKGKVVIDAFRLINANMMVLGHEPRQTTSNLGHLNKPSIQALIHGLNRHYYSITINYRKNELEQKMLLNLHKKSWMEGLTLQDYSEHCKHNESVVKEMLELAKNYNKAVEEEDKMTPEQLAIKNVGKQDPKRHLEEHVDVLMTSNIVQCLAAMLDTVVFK
Summary of the method: as §1

Measured: log2 ratio of Biotin-Ahx-Ub-VS probe labelling

O=C(CCl)N1CC2(CCOCC2)C1
inactive: USP42 -0.145 | USP46 0.00462 | USP47 0.0373 | USP48 -0.152 | USP5 0.362 | USP54 0.355 | USP7 -0.055 | USP8 0.147 | USP9X -0.238 | UniProt O00487 -0.0916
